Measurements as given in ChEMBL document CHEMBL4513216, “Probing the Open Global Health Chemical Diversity Library for Multistage-Active Starting Points for Next-Generation Antimalarials” (ACS Infect Dis, 2020).
Among all 69,000 compounds or so, about 8,600 (12%) showed an effect of 50% or more. The list comes from a sample in which strong results are over-represented; it also holds similar structures and randomly drawn compounds.

Each compound was assayed on Plasmodium berghei (assay: Screen against P. berghei liver stage (PbLuc), transformed with Luciferase, at 10uM). Settings: tested at 10 uM.
Format: functional, HepG2

Point of comparison: `O=S(=O)(N1CCOCC1)N1CCCC1Cn1cccn1` (stereo not drawn), INHIBITION -5.71%. Against it:
- CCN1CCn2c(C)cnc2C12CCN(C(=O)Cc1ccccc1)CC2 — higher, 30.9%
- CC(C)(CNC(=O)CCCOc1cccc(F)c1)C(N)=O — higher, 30.65%
- Cc1nc(CN2CCCC(c3nccs3)C2)cs1 (stereo not drawn) — higher, 24.05%
- CN(C)CC(=O)N1Cc2nc(C(=O)N3CCCN(C)CC3)oc2C1 — higher, -2.26%
- Cc1ccc(Cl)cc1C(=O)N1CCC2(CC1)c1ccccc1[C@@H](N)[C@@H]2O — higher, 80.1%
- N[C@@H]1c2ccccc2C2(CCN(C(=O)c3ccc(=O)[nH]c3)CC2)[C@H]1O — higher, 4.795%
- COc1ccc(C(=O)N2CCC3(CC2)c2ccccc2[C@@H](N)[C@@H]3O)cc1 — higher, 66.55%
- N[C@@H]1c2ccccc2C2(CCN(C(=O)c3ccccc3O)CC2)[C@H]1O — higher, -5.395%
- Cc1ccc(C(=O)N2CCC3(CC2)c2ccccc2[C@@H](N)[C@@H]3O)cc1F — higher, 35.1%
- CC(C)c1cc(C(=O)N2CCC3(CC2)c2ccccc2[C@@H](N)[C@@H]3O)cs1 — higher, 41.1%
- c1cc(-c2cncc(C3CCNCC3)n2)n[nH]1 — higher, 35%
- Cc1cc(C(=O)NCc2cccnc2N(C)C)c(C)o1 — higher, 26.3%
- Nc1nccnc1C(=O)NC1CCCN(Cc2c(F)cccc2F)C1 (stereo not drawn) — higher, 21.8%
- Cn1nc(Cn2cccc2)c2c1CN(Cc1ccoc1)C2 — higher, 24.6%
- Cn1nc(Cn2ccnc2)c2c1CN(Cc1ccoc1)C2 — lower, -9.42%
- CC(C)n1nc(Cn2cccc2)c2c1CN(Cc1ccoc1)C2 — higher, 54.1%
- CN1CCN(CC2CC2)C(=O)c2cnc(N3CCCCC3)nc21 — higher, 7.64%
- CCc1ccc(-c2ncc3c(n2)N(C)CCN(CCN(C)C)C3=O)cc1 — higher, 79.7%
- CN(C)c1ncc2c(n1)N(C)CCN(CC1CC1)C2=O — higher, 21.9%
- COc1ccc(CN2CCC3(CC2)CCN(CCN(C)C)C3=O)cc1 — lower, -17.1%
- CN1CCN(CC2CC2)C(=O)c2cnc(N3CCCC3)nc21 — higher, 11%
- CN(C)CCN1CCN(C)c2nc(-c3ccccc3)ncc2C1=O — higher, 59%
- CCCN(C)c1ncc2c(n1)N(C)CCN(CC1CC1)C2=O — higher, 5.56%
- COc1cccc(-c2ncc3c(n2)N(C)CCN(CCN(C)C)C3=O)c1 — higher, 57.5%
- COc1cccc(-c2nccc(C3CCCN3C)n2)c1 (stereo not drawn) — higher, 21.1%
- COc1cccc2cc(CNC(=O)N3CCS(=O)(=O)CC3)oc12 — higher, 23.5%
- Cc1noc(C)c1-c1cncc(C2CCCN2Cc2ncccc2F)n1 (stereo not drawn) — higher, 1.5%
- CCn1ncc(Nc2[nH]cnc3nncc2-3)c1C — higher, 31.2%
- N#Cc1ccc(S(=O)(=O)NC(=O)C2CC(c3ccccc3)=NO2)cc1 (stereo not drawn) — higher, 6.09%
- OCCc1ccccc1-n1ccnc1-c1cn(C2CCNCC2)nn1 — higher, 51.2%
- CSc1ccccc1-n1ccnc1-c1cn(C2CCNCC2)nn1 — higher, 3.96%
- Clc1ccccc1CCn1ccnc1-c1cn(C2CCNCC2)nn1 — higher, 22.4%
- Cc1cc(CN2C[C@@H]3COC[C@H](C(=O)N4CCCCO4)[C@@H]3C2)oc1C — higher, 45.1%
- Cc1csc(N2CCN(CC(=O)N3CCCC3)CC2C)n1 (stereo not drawn) — higher, 32.25%
- CC(c1cccc(S(N)(=O)=O)c1)N(C)CCOC(C)(C)C (stereo not drawn) — lower, -27.8%
- Cc1ccccc1C(=O)NC1CCN(c2cnn(C)c2)C1=O (stereo not drawn) — higher, 11.7%
- Cc1ccsc1C(=O)NC1CCN(c2cnn(C)c2)C1=O (stereo not drawn) — higher, 65.5%
- Cc1cccc(C(=O)NC2CCN(c3cnn(C)c3)C2=O)c1C (stereo not drawn) — higher, 30.5%
- CC1(C(=O)N2CCOCC2)CNCCO1 (stereo not drawn) — higher, 6.9%
- O=C(c1ccc(Oc2cccnc2)cc1)N1CCN(CCO)CC1 — higher, 40.6%
- CCCN1CCN(C(=O)c2cccnc2)CC1 — higher, 64.7%
- CCCN1CCCN(C(=O)c2ccc(Oc3cccnc3)cc2)CC1 — higher, 61%
- CCCN1CCCN(c2ncccc2C(=O)N2CCCCC2)CC1 — higher, 25.1%
- Cc1cc(N2CCN(C(=O)c3cccnc3)CC2)nc(C)n1 — higher, 6.26%
- CCOc1ccnc(N2CCN(C(=O)c3cccnc3)CC2)n1 — higher, 15.5%
- CCc1cc(N(C)CCc2c(C)n[nH]c2C)ncn1 — higher, 23%
- O=C(CCn1ccnc1)N1CC[C@H](Oc2ccc(F)cc2)[C@@H](O)CC1 — higher, 32.05%
- CN(CC(N)=O)C(=O)c1csc(Br)c1 — higher, -5.1%
- CS(=O)(=O)NCCC(=O)Nc1cnn(-c2ccccc2Cl)c1 — higher, 7.08%
- Cc1nn(-c2ccccc2)c(C)c1-c1ccnc(N2CCCNCC2)n1 — higher, 85.8%
- Cc1nn(-c2ccccc2)c(C)c1-c1ccnc(N2CCCOCC2)n1 — lower, -54.3%
- Cc1nn(-c2ccccc2)c(C)c1-c1ccnc(N2CCC(O)CC2)n1 — higher, 20.2%
